# Experimental data from PubChem BioAssay AID504832 (National Center for Advancing Translational Sciences (NCATS), 2011).
# Out of some 310,000 compounds screened, about 18,000 (5.8%) were called active. Roughly 22% stayed inconclusive and do not appear here. Calls follow the shape of the dose curve; as a rule, active = well fitted inhibition curve with a large enough effect; inconclusive = small, poorly fitted or top-dose-only effect, or another doubt; inactive = no such curve, though single readings can be large or run the other way. What follows is part of a selection rich in actives, with near analogues and random picks from the rest. A call without a number means that no potency is given here.
# Assay: Primary qHTS for delayed death inhibitors of the malarial parasite plastid, 48 hour incubation
# Details: P. falciparum luciferase growth in erythrocytes; series mostly up to 28.7 µM
# Method in brief: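 Luminescence readout; reporter = integrated firefly luciferase in P. falciparum. RBC culture at 2% hematocrit, 0.1% parasitemia final, 37 C/5% CO2; decreased signal taken as growth inhibition.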
# Potency is read from the fitted curve at half-maximal effect.
Compound,Potency,"activity change, negative = inhibition"
CN(C(=O)c1ccccc1)c1nccnc1C#N,inactive,–
CCOc1ccc(C(O)Cc2nc3ccccc3n2C)cc1 (centres undefined),inactive,–
O=C(Cc1ccccc1Cl)N1CCOCC1,inactive,–
COC(=O)c1ccc(CSc2ccc3nnc(-c4ccccc4)n3n2)o1,10.4 µM (active),–
OC(COc1ccccc1)Cn1cc(Br)cn1 (centres undefined),inactive,–
COc1ccc(C(C(=O)NC2CCCCC2)N(C(=O)CCl)c2ccccc2Cl)cc1 (centres undefined),inactive,–
Cc1ccccc1N1CCN(S(=O)(=O)c2ccc3ccccc3c2)CC1,inactive,–
CCOc1ccc(C(O)Cn2c(=N)n(CCN3CCCCC3)c3ccccc32)cc1 (centres undefined),4.65 µM (active),–
O=C(CCN1C(=O)C2CCCCC2C1=O)Nc1ccc(OC(F)F)cc1 (centres undefined),inactive,–
O=C(Nc1ccc2c(c1)OCO2)C1CC1(Cl)Cl (centres undefined),inactive,–
O=C(Nc1ncccc1O)c1ccc(S(=O)(=O)N2CCCC2)cc1,3.29 µM (active),–
CCn1c(SCC(=O)NC2CC2)nnc1-c1ccccc1OC,inactive,–
O=C1c2ccccc2S(=O)(=O)N1Cc1c(F)cccc1Cl,inactive,–
O=C(Nc1cccc(-c2nc3ccccc3[nH]2)c1)c1ccc(C(=O)Nc2cccc(-c3nc4ccccc4[nH]3)c2)cc1,0.37 µM (active),–
CCCn1c(SCC(=O)N2CCc3ccccc32)nnc1-c1ccncc1,inactive,–
CCCCOC(=O)c1[nH]c(C)c(C(=O)OC)c1C,inactive,–
COc1cc(C(C(=O)NC2CCCC2)N(Cc2ccccc2)C(=O)c2snc(C(N)=O)c2N)ccc1O (centres undefined),inactive,–
Cc1ccc(S(=O)(=O)N2CCC(C(=O)OCC(=O)N(C)c3ccccc3)CC2)cc1C,inactive,–
C#CCOCCOCCOCCNc1nc(N2CCN(C(=O)[C@H](CCCCN)n3cc(CCC(=O)O)nn3)CC2)nc(N2CCN(C(=O)[C@H](CCCCN)n3cc(CC(C)O)nn3)CC2)n1 (some centres undefined),inactive,–
O=C(NCc1ccncc1)c1ccc(NS(=O)(=O)c2cccc([N+](=O)[O-])c2)cc1,inactive,–
COC(=O)C1=C(c2ccc(-c3ccccc3)c(F)c2)C[C@@H]2CC[C@H]1N2C(=O)NCc1ccc(F)cc1,13.1 µM (active),–
COc1ccc(Cl)cc1C(=O)OCC(=O)NCc1cccs1,inactive,–
Cc1cc(C)n2nc(C(=O)OCC(=O)N(CCC#N)c3ccc(F)cc3)nc2n1,inactive,–
O=C(Nc1cccc(Cl)c1N1CCOCC1)c1cccnc1,inactive,–
COc1cc(CCC(=O)N2CCN(c3ccccc3Cl)CC2)cc(OC)c1OC,–,1.7% [at 0.00184 µM] (inactive)

Compound,Potency,"activity change, negative = inhibition"
Cc1ccc2nc(-c3ccc(NC(=O)c4cccnc4)cc3)oc2c1,9.28 µM (active),–
Cc1cccc(C(=O)OC(C)CN2CCCC2)c1 (centres undefined),inactive,–
Cc1cc(CN(C)C(=O)c2cc(COc3ccc(C)c(C)c3)on2)n[nH]1,inactive,–
O=C(NCc1cccnc1)c1cc(S(=O)(=O)N2CCOCC2)c(Cl)cc1Cl,inactive,–
O=C(Nc1cccc(Cl)c1)C1CCCN(c2cnccn2)C1 (centres undefined),inactive,–
COC(=O)[C@@H](Cc1ccccc1)NC(=O)NCCc1ccccc1,inactive,–
Cc1cccn2c(=O)nc(SCC(=O)NCc3ccccc3Cl)nc12,inactive,–
CCn1cc(CN2CCC(n3nccc3NC(=O)CCCc3ccccc3)CC2)c(C)n1,inactive,–
NC1=NC[C@@H](Cc2ccc(O)cc2)N1CC1CCCCC1,6.57 µM (active),–
Cc1ccc(NC(=O)CCCNC(=O)c2ccc(Cl)cc2)cc1S(=O)(=O)N1CCOCC1,inactive,–
Cc1ccccc1OCC(=O)Nc1ccc2c(c1)ncn2C,inactive,–
CCNC(=O)c1ccc(OCC(=O)Nc2ccc(F)cc2)c(OC)c1,inactive,–
CN(CC(=O)NCc1cccnc1)S(=O)(=O)c1cc(Cl)ccc1Cl,inactive,–
O=c1c2c(nc3cc(-c4cccc(Cl)c4)[nH]n13)CCCC2,inactive,–
CNC(=O)NC(=O)C(C)N1CCN(C/C=C/c2ccccc2)CC1 (centres undefined),inactive,–
COc1ccc(-c2nnc(SC(C)C#N)o2)cc1 (centres undefined),inactive,–
FC(F)(F)Oc1ccc(NC(=S)NCc2ccccc2)cc1,inactive,–
Cn1nc(C(C)(C)C)c([N+](=O)[O-])c1C(N)=O,inactive,–
COc1cc(OC)cc(C(=O)NCC(=O)N2CCCCCCC2)c1,inactive,–
CCN1CCN(c2ccc([N+](=O)[O-])cc2C(=O)c2ccc(Cl)cc2)CC1,inactive,–
COc1ccc(S(=O)(=O)NCc2ccc(C(=O)N(C)Cc3ccco3)cc2)cc1,inactive,–
COc1ccc(C(C(=O)NC2CCCCC2)N(C(=O)Cc2c[nH]c3ccccc23)c2ccccc2)cc1OC (centres undefined),13.1 µM (active),–
CCOC(=O)CSc1nnc(NC(=O)C2CC(=O)N(c3ccc(F)cc3)C2)s1 (centres undefined),inactive,–
COc1ccc([N+](=O)[O-])cc1NCC(=O)c1ccc(C)cc1,inactive,–
CC(C)C(=O)N1CC(=O)Nc2ccc(F)cc2C1c1ccc(F)cc1 (centres undefined),inactive,–

Compound,Potency,"activity change, negative = inhibition"
Cc1cc(C)cc(OCC(=O)OCC(=O)NC2CCCC2)c1,inactive,–
CCc1nc(N2CCN(c3nc(C)cc(C)n3)CC2)c2oc3ccccc3c2n1,inactive,–
CCOc1ccc(N(C)Cc2cc(=O)oc3ccc(OC)cc23)cc1,inactive,–
COc1cccc(NC(=O)c2nn(-c3ccc(OC)cc3OC)c(=O)c3ccccc23)c1,inactive,–
Cn1nc([N+](=O)[O-])nc1Sc1ccc(C(C)(C)C)cc1,13.1 µM (active),–
O=C1c2cccc(OCC(=O)N3N=C(c4cccs4)CC3c3ccc(F)cc3)c2CCN1Cc1ccccc1 (centres undefined),7.38 µM (active),–
CC(C)c1ccc(NC(=O)COC(=O)c2ccc(CN3CCCC3=O)cc2)cc1,inactive,–
Cc1cccc2sc(N(CCCN(C)C)C(=O)CCS(=O)(=O)c3ccccc3)nc12,inactive,–
COC(=O)c1ccc(OC(=O)c2cnccn2)cc1,inactive,–
Cc1ccccc1CSCCNC(=O)c1ccc(Cl)c(S(=O)(=O)N2CCOCC2)c1,11.7 µM (active),–
CCc1noc(C)c1C(=O)N1CCN(S(=O)(=O)c2cccc(C(F)(F)F)c2)CC1,inactive,–
O=C(c1cn(-c2ccccc2)nc1-c1cccnc1)N1CCN(S(=O)(=O)c2ccccc2F)CC1,11.7 µM (active),–
CCC1CCCCN1CCCNC(=O)c1cc2c(Cl)nc3ccccc3c2s1 (centres undefined),11.7 µM (active),–
CCOC(=O)N1CCN(C(c2cccnc2)c2ccc3cccnc3c2O)CC1 (centres undefined),11.7 µM (active),–
Cc1ccc(CSc2nsc(C)c2C#N)cc1,inactive,–
CC(C)(C)NC(=O)Cn1cnc([N+](=O)[O-])n1,inactive,–
COCC1CCN(C(=O)CCc2nnc(C3(c4ccc(Cl)cc4)CCC3)o2)C1 (centres undefined),inactive,–
O=S(=O)(c1ccc(F)cc1)N1CCN(C(=S)NCc2ccco2)CC1,1.47 µM (active),–
O=S(=O)(Nc1ccc(-c2ccc(N3CCOCC3)nn2)cc1)c1cc(Cl)ccc1Cl,inactive,–
CC(NS(=O)(=O)c1ccc(OCC(=O)N2CCCC2)cc1)c1ccccc1 (centres undefined),inactive,–
CN(CC(=O)Nc1cccc(F)c1)C(=O)C1=COCCO1,inactive,–
Cc1ccccc1NC(=O)c1cc(S(=O)(=O)Nc2cccc(C(=O)O)c2)ccc1Cl,inactive,–
COCCn1c(SCC(=O)Nc2nc(C)cs2)nnc1C(C)C,inactive,–
CC(C)(C)c1csc(NC2=NS(=O)(=O)c3ccccc32)n1,inactive,–
Cc1cc(C)cc(NC(=O)CN2C(=O)c3ccccc3C2=O)c1,inactive,–

Compound,Potency,"activity change, negative = inhibition"
O=C(COc1ccccc1Cl)N1CCCCCCC1,inactive,–
CS(=O)(=O)N(CC(=O)Nc1ccc(F)cc1)C1CCCCC1,inactive,–
CC1CN(C(=O)CCC(=O)NCc2cccnc2)c2ccccc2O1 (centres undefined),inactive,–
Cc1cccc(C)c1NC(=S)N1CCCCCC1,inactive,–
CCn1c2ccccc2c2cc(NC(=O)C/C(C)=N/NC(=O)c3ccccc3N)ccc21,11.7 µM (active),–
COc1ccc(C(=O)Nc2cccnc2)cc1C(=O)Nc1cccnc1,inactive,–
COc1cccc(CNC(=O)CCCC(=O)Nc2cccc([N+](=O)[O-])c2)c1,inactive,–
O=C(CCNS(=O)(=O)c1ccccc1)Nc1ccc(Cl)cc1C(=O)c1ccccc1,11.7 µM (active),–
CC(C)C(NS(=O)(=O)c1cccs1)C(=O)Nc1nc(C(C)(C)C)cs1 (centres undefined),11.7 µM (active),–
Cc1noc(C)c1CSCC(=O)Nc1ccc(Br)cc1Cl,inactive,–
CCOc1cc(C(=S)N2CCOCC2)ccc1OS(=O)(=O)c1ccc(Br)cc1,inactive,–
COc1ccc(N2CCN(c3ccc([N+](=O)[O-])cc3Cl)CC2)cc1,inactive,–
CCNC(=S)Nc1ccc(OC(F)(F)F)cc1,inactive,–
C#CCOCCOCCOCCNc1nc(N2CCN(C(=O)CCCCCCCCCCNC(=O)[C@H](CCCCN)n3cc(C)nn3)CC2)nc(N2CCN(C(=O)CCCCCCCCCCNC(=O)[C@H](CO)n3cc(CCCSC)nn3)CC2)n1,0.586 µM (active),–
CCN(c1ccc2c(c1)OCO2)S(=O)(=O)c1cc(Br)cc2c1N(C(=O)C1CC1)CC2,1.47 µM (active),–
COC(=O)c1c(C)[nH]c(C(=O)/C=C/c2ccc(Cl)cc2)c1C,4.65 µM (active),–
COC(=O)C1(C)NC(c2ccccc2OC)C2C(=O)N(c3ccccc3)C(=O)C21 (centres undefined),inactive,–
CC(Sc1nnc(-c2ccccc2F)n1C1CC1)C(N)=O (centres undefined),inactive,–
COc1ccc(N(CC(=O)Nc2ccc(F)c(F)c2)S(=O)(=O)c2c(C)[nH]c(=O)[nH]c2=O)cc1,inactive,–
Cc1cc(C)c(CN2CCN(C(=O)Cn3ccc(NC(=O)OCc4ccccc4)nc3=O)CC2)c(C)c1,inactive,–
CCC1Oc2ccccc2N(CC(=O)NCCCN2CCN(CC)CC2)C1=O (centres undefined),inactive,–
CCCNC(=O)c1ccc(Cl)c(Cl)c1,inactive,–
COc1ccc(NS(=O)(=O)c2cccc3nsnc23)cc1Cl,inactive,–
O=C(Nc1cn(-c2ccccc2)nc1-c1ccccc1)c1ccccc1,inactive,–
